# In PubChem BioAssay (NCI):
# Where “and” joins values, the source holds several entries; their conditions need not be identical. Identical values can stand only once. This is part of a sample that, as a whole, favours compounds with a hit. Of some 83,000 tested, about 20% had one in any assay.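 Step 1: grow cells in 96-well plates. Step 2: add test compound at a single concentration. Step 3: incubate 48 h. Step 4: record percent growth.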 Calls of active or inactive are those of the source. The calls were made as follows: active = growth percent below 10; inactive = the rest.
# Legend:
# Assay in all cases: NCI-60 one-dose screen, 48 h (100 = growth as untreated, 0 = no growth, -100 = all killed)
# HCT-15 colon = system: HCT-15 colon
# HT29 colon = system: HT29 colon
# SNB-75 CNS = system: SNB-75 CNS
# SNB-19 CNS = system: SNB-19 CNS
# U251 CNS = system: U251 CNS
# PC-3 prostate = system: PC-3 prostate
# SK-MEL-5 melanoma = system: SK-MEL-5 melanoma
# UACC-62 melanoma = system: UACC-62 melanoma
# LOX IMVI melanoma = system: LOX IMVI melanoma
# SK-MEL-28 melanoma = system: SK-MEL-28 melanoma
smiles,measurement,setting,value
COc1ccc2c(c1)CC[C@@H]1[C@@H]2CC[C@]2(C)C3C(=CCC4C(=O)N(c5ccccc5)C(=O)C43)C[C@@H]12 (some centres undefined),growth,HCT-15 colon; 10 µM unless noted,88.5% (inactive)
same,growth,HT29 colon; 10 µM unless noted,71.3% (inactive)
same,growth,SNB-75 CNS; 10 µM unless noted,79.8% (inactive)
same,growth,SNB-19 CNS; 10 µM unless noted,108% (inactive)
same,growth,U251 CNS; 10 µM unless noted,87.5% (inactive)
same,growth,PC-3 prostate; 10 µM unless noted,51.1% (inactive)
same,growth,SK-MEL-5 melanoma; 10 µM unless noted,89.9% (inactive)
same,growth,UACC-62 melanoma; 10 µM unless noted,64.5% (inactive)
same,growth,LOX IMVI melanoma; 10 µM unless noted,83.6% (inactive)
same,growth,SK-MEL-28 melanoma; 10 µM unless noted,105% (inactive)
C#CCOCC1CN(C)C(=O)O1 (centres undefined),growth,HCT-15 colon; 10 µM unless noted,98.1% (inactive)
same,growth,HT29 colon; 10 µM unless noted,99.5% (inactive)
same,growth,SNB-75 CNS; 10 µM unless noted,98.5% (inactive)
same,growth,SNB-19 CNS; 10 µM unless noted,107% (inactive)
same,growth,U251 CNS; 10 µM unless noted,103% (inactive)
same,growth,PC-3 prostate; 10 µM unless noted,109% (inactive)
same,growth,SK-MEL-5 melanoma; 10 µM unless noted,114% (inactive)
same,growth,UACC-62 melanoma; 10 µM unless noted,112% (inactive)
same,growth,LOX IMVI melanoma; 10 µM unless noted,105% (inactive)
same,growth,SK-MEL-28 melanoma; 10 µM unless noted,110% (inactive)
COc1ccc(C(=O)/C=C/c2ccc(OCc3ccc(Cl)cc3)cc2)cc1OC,growth,HCT-15 colon; 10 µM,92.9% (inactive)
same,growth,HCT-15 colon; 100 µM,34.1% (inactive)
same,growth,SNB-75 CNS; 10 µM,96.9% (inactive)
same,growth,SNB-75 CNS; 100 µM,-26.3% (active)
same,growth,SNB-19 CNS; 10 µM,105% (inactive)
same,growth,SNB-19 CNS; 100 µM,-47.3% (active)
same,growth,U251 CNS; 10 µM,93.2% (inactive)
same,growth,U251 CNS; 100 µM,-90.3% (active)
same,growth,PC-3 prostate; 10 µM,97.5% (inactive)
same,growth,PC-3 prostate; 100 µM,16.9% (inactive)
same,growth,SK-MEL-5 melanoma; 10 µM,92.3% (inactive)
same,growth,SK-MEL-5 melanoma; 100 µM,-10.4% (active)
same,growth,UACC-62 melanoma; 10 µM,96.1% (inactive)
same,growth,UACC-62 melanoma; 100 µM,23.6% (inactive)
same,growth,LOX IMVI melanoma; 10 µM,88.8% (inactive)
same,growth,LOX IMVI melanoma; 100 µM,22.1% (inactive)
same,growth,SK-MEL-28 melanoma; 10 µM,103% (inactive)
same,growth,SK-MEL-28 melanoma; 100 µM,55.9% (inactive)
Nc1ncc(-c2ccc3ncnc(N4CCc5ccc(Cl)cc54)c3c2)cc1C(F)(F)F,growth,HCT-15 colon; 10 µM unless noted,14.9% (inactive)
same,growth,HT29 colon; 10 µM unless noted,9.27% (active)
same,growth,SNB-75 CNS; 10 µM unless noted,-23.4% (active)
same,growth,SNB-19 CNS; 10 µM unless noted,32.7% (inactive)
same,growth,U251 CNS; 10 µM unless noted,28.4% (inactive)
same,growth,PC-3 prostate; 10 µM unless noted,15.4% (inactive)
same,growth,SK-MEL-5 melanoma; 10 µM unless noted,22.6% (inactive)
same,growth,UACC-62 melanoma; 10 µM unless noted,10.5% (inactive)
same,growth,LOX IMVI melanoma; 10 µM unless noted,11.7% (inactive)
same,growth,SK-MEL-28 melanoma; 10 µM unless noted,28.7% (inactive)
N=c1ccccn1CCO,growth,HCT-15 colon; 10 µM unless noted,87% (inactive)
same,growth,HT29 colon; 10 µM unless noted,97.3% (inactive)
same,growth,SNB-75 CNS; 10 µM unless noted,113% (inactive)
same,growth,SNB-19 CNS; 10 µM unless noted,93.5% (inactive)
same,growth,U251 CNS; 10 µM unless noted,109% (inactive)
same,growth,PC-3 prostate; 10 µM unless noted,92.7% (inactive)
same,growth,SK-MEL-5 melanoma; 10 µM unless noted,104% (inactive)
same,growth,UACC-62 melanoma; 10 µM unless noted,98.1% (inactive)
same,growth,LOX IMVI melanoma; 10 µM unless noted,104% (inactive)
same,growth,SK-MEL-28 melanoma; 10 µM unless noted,108% (inactive)
c1ccc(Cc2cccc[n+]2C(c2ccccc2)c2ccccc2)cc1,growth,HCT-15 colon; 10 µM unless noted,93.1% (inactive)
same,growth,HT29 colon; 10 µM unless noted,31.8% (inactive)
same,growth,SNB-75 CNS; 10 µM unless noted,50.8% (inactive)
same,growth,SNB-19 CNS; 10 µM unless noted,58.1% (inactive)
same,growth,U251 CNS; 10 µM unless noted,42.5% (inactive)
same,growth,PC-3 prostate; 10 µM unless noted,35.8% (inactive)
same,growth,SK-MEL-5 melanoma; 10 µM unless noted,14.5% (inactive)
same,growth,UACC-62 melanoma; 10 µM unless noted,37.7% (inactive)
same,growth,LOX IMVI melanoma; 10 µM unless noted,58.2% (inactive)
same,growth,SK-MEL-28 melanoma; 10 µM unless noted,41.6% (inactive)
COc1ccc(C(=O)/C=C/c2ccc(OCc3cccc(C(F)(F)F)c3)c(OC)c2)cc1OC,growth,HCT-15 colon; 10 µM,73% (inactive)
same,growth,HCT-15 colon; 100 µM,14.4% (inactive)
same,growth,HT29 colon; 10 µM,54.3% (inactive)
same,growth,HT29 colon; 100 µM,19.6% (inactive)
same,growth,SNB-75 CNS; 10 µM,93.6% (inactive)
same,growth,SNB-75 CNS; 100 µM,-27.5% (active)
same,growth,SNB-19 CNS; 10 µM,93.9% (inactive)
same,growth,SNB-19 CNS; 100 µM,-21.9% (active)
same,growth,U251 CNS; 10 µM,75% (inactive)
same,growth,U251 CNS; 100 µM,-51.7% (active)
same,growth,PC-3 prostate; 10 µM,69.1% (inactive)
same,growth,PC-3 prostate; 100 µM,-7.78% (active)
same,growth,SK-MEL-5 melanoma; 10 µM,76.5% (inactive)
same,growth,SK-MEL-5 melanoma; 100 µM,-34.4% (active)
same,growth,UACC-62 melanoma; 10 µM,78.4% (inactive)
same,growth,UACC-62 melanoma; 100 µM,20.7% (inactive)
same,growth,LOX IMVI melanoma; 10 µM,51% (inactive)
same,growth,LOX IMVI melanoma; 100 µM,10% (inactive)
same,growth,SK-MEL-28 melanoma; 10 µM,101% (inactive)
same,growth,SK-MEL-28 melanoma; 100 µM,46.3% (inactive)
COc1cc(-c2nc(SCCC(C)C)nc(Nc3ccc(F)cc3)c2C#N)cc(OC)c1OC,growth,HCT-15 colon; 10 µM unless noted,88.8% (inactive)
same,growth,HT29 colon; 10 µM unless noted,55% (inactive)
same,growth,SNB-75 CNS; 10 µM unless noted,30.8% (inactive)
same,growth,SNB-19 CNS; 10 µM unless noted,45.5% (inactive)
same,growth,U251 CNS; 10 µM unless noted,29.7% (inactive)
same,growth,PC-3 prostate; 10 µM unless noted,75.9% (inactive)
same,growth,SK-MEL-5 melanoma; 10 µM unless noted,97.6% (inactive)
same,growth,UACC-62 melanoma; 10 µM unless noted,80.5% (inactive)
same,growth,LOX IMVI melanoma; 10 µM unless noted,79.2% (inactive)
same,growth,SK-MEL-28 melanoma; 10 µM unless noted,104% (inactive)
C=CCNC(=O)Cc1c(-c2ccc(OC)cc2)oc2c(OC)c3c(c(OC)c12)OCO3,growth,HCT-15 colon; 10 µM unless noted,86.7% (inactive)
same,growth,HT29 colon; 10 µM unless noted,86.5% (inactive)
same,growth,SNB-75 CNS; 10 µM unless noted,96.4% (inactive)
same,growth,SNB-19 CNS; 10 µM unless noted,95.3% (inactive)
same,growth,U251 CNS; 10 µM unless noted,105% (inactive)
same,growth,PC-3 prostate; 10 µM unless noted,95.2% (inactive)
same,growth,SK-MEL-5 melanoma; 10 µM unless noted,96.3% (inactive)
same,growth,UACC-62 melanoma; 10 µM unless noted,89% (inactive)
same,growth,LOX IMVI melanoma; 10 µM unless noted,93% (inactive)
same,growth,SK-MEL-28 melanoma; 10 µM unless noted,109% (inactive)
CCCCCCCCCCCCCCCC(=O)O[C@@H]1[C@@H](O)[C@@H](O)C([C@H](NC(=O)[C@@H]2C[C@@H](CCC)CN2C)[C@H](C)Cl)O[C@@H]1SC (some centres undefined),growth,HCT-15 colon; 10 µM unless noted,99.9% (inactive)
same,growth,HT29 colon; 10 µM unless noted,111% (inactive)
same,growth,SNB-75 CNS; 10 µM unless noted,96.2% (inactive)
same,growth,SNB-19 CNS; 10 µM unless noted,101% (inactive)
same,growth,U251 CNS; 10 µM unless noted,102% (inactive)
same,growth,PC-3 prostate; 10 µM unless noted,97.6% (inactive)
same,growth,SK-MEL-5 melanoma; 10 µM unless noted,99.9% (inactive)
same,growth,UACC-62 melanoma; 10 µM unless noted,104% (inactive)
same,growth,LOX IMVI melanoma; 10 µM unless noted,105% (inactive)
same,growth,SK-MEL-28 melanoma; 10 µM unless noted,112% (inactive)
CC[C@]12CN3CCc4c([nH]c5ccccc45)[C@@](C(=O)OC)(c4cc5c(cc4OC)N(C)[C@H]4[C@@](O)(C(=O)OC)[C@H](OC(C)=O)[C@]6(CC)C=CCN7CC[C@]54[C@@H]76)CC(C3)[C@H]1O2 (some centres undefined),growth,HCT-15 colon; 10 µM unless noted,29% (inactive)
same,growth,HT29 colon; 10 µM unless noted,2.74% (active)
same,growth,SNB-75 CNS; 10 µM unless noted,-2.51% (active)
same,growth,SNB-19 CNS; 10 µM unless noted,26.9% (inactive)
same,growth,U251 CNS; 10 µM unless noted,16% (inactive)
same,growth,PC-3 prostate; 10 µM unless noted,15.5% (inactive)
same,growth,SK-MEL-5 melanoma; 10 µM unless noted,-26.4% (active)
same,growth,UACC-62 melanoma; 10 µM,26.6% (inactive)
same,growth,UACC-62 melanoma; 100 µM,94.4% (inactive) and -98.3% (active)
same,growth,LOX IMVI melanoma; 10 µM unless noted,19.5% (inactive)
same,growth,SK-MEL-28 melanoma; 10 µM unless noted,60.2% (inactive)
